A selection: hits, their analogues and other compounds. The true share with any hit is near 3.2%.
Tau fluor cs: Counterscreen qHTS for Inhibitors of Tau Fibril Formation, Fluorescence Polarization | tau K18 P301L Alexa594 fluorescence, heparin fibrillization | Potency, µM (titrated, usually from 57.7 µM), for inactives: at the highest dose activity change, negative = decrease | 280,000 compounds, 0.93% hits | AID 1463, 2008; further: potency means the concentration at half of the fitted maximal effect; on the % scale 0 is the no-effect control and ±100 the full control effect; nearly all actives have a fitted effect of over 55% in size
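Human tau K18 P301L (15 uM unlabeled, 0.24 uM Alexa 594-labeled) in 100 mM sodium acetate pH 7 with 20 uM heparin, 6 hr at 37 C. ThT 30 uM added, 1 hr ambient; Alexa 594 FP and total fluorescence read at 555/632 nm.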
Tau ThT inhib: qHTS for Inhibitors of Tau Fibril Formation, Thioflavin T Binding; recombinant tau K18 P301L (four-repeat tau fragment), heparin-induced fibrillization, ThT fluorescence; Potency, µM (top dose mostly 57.4 µM), for inactives: top-dose activity, negative = inhibition, actives largely listed as inhibitors; 270,000 compounds, 2.1% hits; AID 1460, 2008; further: potency means the concentration at half of the fitted maximal effect; on the % scale 0 is the no-effect control and ±100 the full control effect; nearly all actives have a fitted effect of over 55% in size
Target sequence (P10636 561-689 P618L limits assumed): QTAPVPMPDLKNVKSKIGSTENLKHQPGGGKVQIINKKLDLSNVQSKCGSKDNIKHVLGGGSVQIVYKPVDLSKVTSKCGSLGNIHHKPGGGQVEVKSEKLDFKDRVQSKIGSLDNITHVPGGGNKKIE
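Tau K18 P301L fragment (15 uM unlabeled plus 0.24 uM Alexa 594-labeled) in 100 mM sodium acetate pH 7 with compound, fibrillization induced by 20 uM heparin for 6 hr at 37 C. Thioflavin T (30 uM) added, fluorescence read after 1 hr (ex 450, em 510 nm).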
Tau FP inhib: qHTS for Inhibitors of Tau Fibril Formation, Fluorescence Polarization; K18 P301L tau heparin fibrillization, Alexa594 FP, 6 h; 280,000 compounds, 0.39% hits; Potency, µM (highest dose often 57.7 µM), inactives show top-dose activity, negative = inhibition, actives largely listed as inhibitors; Microtubule-associated protein tau (Homo sapiens), P10636; further: potency means the concentration at half of the fitted maximal effect; on the % scale 0 is the no-effect control and ±100 the full control effect; nearly all actives have a fitted effect of over 55% in size
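Recombinant K18 P301L […], labeled with Alexa 594 at 0.24 uM over 15 uM unlabeled; heparin inducer 20 uM final; 37 C, 6 hr; FP endpoint.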
LMNA splice mod: qHTS Assay for Modulators of Lamin A Splicing; HeLa LMNA splicing GFP/RFP minigene ratio, 48 h; Potency, µM (titrated, usually from 46.1 µM), for inactives: at the highest dose ratio change, negative = inhibition, hits mostly inhibitors; 200,000 compounds, 0.01% hits; active means well fitted inhibition curve with a large enough effect in the signal ratio, with a control signal flat, not every such curve was filed as active; inconclusive means small, poorly fitted or top-dose-only effect, or effect the other way, or a change in a side signal; the % refers to the signal ratio; further: potency means the concentration at half of the fitted maximal effect; on the % scale 0 is the no-effect control and ±100 the full control effect
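Read-out is the ratio of GFP to DsRed2 object intensity, acquired by 488 nm laser-scanning cytometry on HeLa lamin A-EGFP minigene reporter cells. Compound incubation 48 hrs at 37 °C in Opti-MEM with 2% FBS; DMSO 0.5% final.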
CBFb-RUNX1 inh: qHTS Assay for Compounds Blocking the Interaction Between CBF-beta and RUNX1 for the Treatment of Acute Myeloid Leukemia; Potency, µM (top dose mostly 59.8 µM), for inactives: at the highest dose activity, negative = inhibition, hits mostly inhibitors; AlphaScreen CBFb-His/RUNX1-biotin binding, biochemical; 230,000 tested, under 10 active; further: % of control where 0% means no effect
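Compounds were screened at multiple concentrations against a preformed CBF-beta(His)/RUNX1(biotin) complex (30 nM of each) for 15 min at room temperature, followed by 90 min with nickel and streptavidin beads and AlphaScreen reading.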
KDM4E inh: qHTS Assay for Inhibitors of Human Jumonji Domain Containing 2E (JMJD2E); AID 2147, 2009; Lysine-specific demethylase 4E (Homo sapiens), B2RXH2; JMJD2E catalytic domain, FDH-coupled NADH fluorescence (FDH is formaldehyde dehydrogenase); 230,000 compounds, 1.6% hits; Potency, µM (top dose mostly 57.1 µM), inactives show at the highest dose activity change, negative = inhibition, most hits filed as inhibitors; active means well fitted inhibition curve with a large enough effect, not every such curve was filed as active; inconclusive means small, poorly fitted or top-dose-only effect, or another doubt; inactive means no such curve, though single readings can be large or run the other way;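 further: potency means the concentration at half of the fitted maximal effect; 0% = wells with enzyme and -100% = buffer wells without enzyme; nearly all actives have a fitted effect of over 50% in size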
Target sequence (B2RXH2 1-337 limits assumed): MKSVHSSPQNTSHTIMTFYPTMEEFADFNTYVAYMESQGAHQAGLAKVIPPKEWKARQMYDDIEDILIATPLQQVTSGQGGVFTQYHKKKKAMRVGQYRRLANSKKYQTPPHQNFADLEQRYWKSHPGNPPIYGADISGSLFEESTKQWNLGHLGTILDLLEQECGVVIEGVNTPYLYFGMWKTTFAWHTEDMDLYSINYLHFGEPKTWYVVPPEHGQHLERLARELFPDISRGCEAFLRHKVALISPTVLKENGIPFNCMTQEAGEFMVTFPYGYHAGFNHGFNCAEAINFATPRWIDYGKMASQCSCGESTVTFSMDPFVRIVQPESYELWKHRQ
* marks the source's active call; other numbers are inactive results; ? = inconclusive; . = not tested or not shown; ! = not active in a repeat; [ ] = remark or other dose. Unless noted, the call rests on the fitted dose curve; in most records, active means well fitted curve in the direction sought with a large enough effect; inconclusive means small, poorly fitted or top-dose-only effect, or another doubt; inactive means no such curve, though single readings can be large; an effect the other way counts as inactive or inconclusive.

SMILES	Tau fluor cs	Tau ThT inhib	Tau FP inhib	LMNA splice mod	CBFb-RUNX1 inh	KDM4E inh
Cc1ccc(CSc2ncc(Cl)c(C(=O)NCCc3ccc(S(N)(=O)=O)cc3)n2)cc1	-15%	-7%	3%	.	.	.
CC(=O)c1cccc(NC(=O)c2ccc3c(c2)N(Cc2ccc(C)cc2)CCS3)c1	?	-11%	11%	.	.	.
COC(=O)/C(=C\c1ccc(O)cc1)c1nc2ccccc2[nH]1	-11%	?	7%	.	-20%	?
O=[N+]([O-])c1cc2c(cc1/C=N\NS(=O)(=O)c1ccccc1)OCO2	-19%	?	?	-26%	4%	23%
O=C(Nc1ccc(N2CCN(C(=O)c3ccccc3)CC2)cc1)c1ccc([N+](=O)[O-])o1	?	4.5µM*	4%	?	?	-26%
CC(=O)Nc1ccccc1	-1%	-1%	8%	-6%	7%	-2%
Oc1ccc(N=Nc2ccc3c(c2)OCCO3)c(O)c1	?	3.2µM*	5%	.	-27%	-1%
Cc1ccc(-c2ccc(=O)n(CC(=O)Nc3ccc(C(C)C)cc3)n2)cc1	-28%	-13%	?	.	.	.
CCC(=Nc1ccccc1O)C1=C(O)CC(c2ccccc2)CC1=O (stereo unspecified)	?	?	-12%	.	-11%	25µM*
CCCn1ccc2c(OCC(=O)NCc3ccccc3Cl)cccc2c1=O	-14%	?	5%	6%[46 µM]	.	.
Cc1ccc(C)c2[nH]c(=O)c(C(c3nnnn3CCc3ccccc3)N3CCOCC3)cc12 (stereo unspecified)	-8%	-5%	-6%	1%	-5%	?
CCN1CCC(N(Cc2cccc(OC)c2)C(=O)Nc2cccc(C)c2C)CC1	1%	0%	-3%	-17%[46 µM]	.	.
Nc1[nH]ncc1N=Nc1ccc(Cl)cc1	?	10µM*	8%	11%	-1%	-3%
Nc1cccc(Nc2nc(OC(C(F)(F)F)C(F)(F)F)nc(OC(C(F)(F)F)C(F)(F)F)n2)c1	14µM*[quencher]	4%	12%	?	5%	-7%
O=C(Nc1cccc(S(=O)(=O)N2CCCCC2)c1)Nc1ccc(Cl)cc1Cl	?	14%	14µM*	?	2%	-3%
COc1ccc(CNC(=O)CCc2cn(Cc3cc(C)ccc3C)c3ccccc23)cc1OC	1%	5%	2%	.	.	.
NC(C(=O)O)[C@H](O)C(=O)O (stereo partly specified)	4%	11%	-2%	.	17%	.
C=CCn1c(SCC(=O)NCc2ccco2)nc2sc3c(c2c1=O)CCCC3	-2%	7%	-6%	5%	-1%	4%
CCCN(c1ccc(C(C)C)cc1)S(=O)(=O)c1ccc2c(c1)CCN2C(=O)CC	2%	3%	-8%	.	.	.
O=C(OCn1ncc(Br)c(Br)c1=O)c1c(F)cccc1F	-18%	7.1µM*	?	?	-2%	-16%
Oc1cc2c(cc1O)[C@@H]1c3ccc(O)c(O)c3OC[C@]1(O)C2	?	14µM*	?	.	?	14µM*
C=C(C)COc1ccc(-c2[nH]ncc2Oc2ccc(OC)cc2)c(O)c1	7.9µM*[quencher]	?	?	.	2%	-16%
O=C1N/C(=N\S(=O)(=O)Cc2ccccc2)S/C1=C/c1cc([N+](=O)[O-])ccc1O	?	5µM*	1%	13%[46 µM]	-13%	-5%
COC(=O)c1cccc(-n2c(CCC(=O)O)ccc2-c2cccs2)c1	-16%	?	2%	1%[46 µM]	6%	25µM*
CN(/N=C/c1ccc(O)cc1O)c1ncc(C(F)(F)F)cc1Cl	18µM*[quencher]	?	17%	.	2%	?
SMILES	Tau fluor cs	Tau ThT inhib	Tau FP inhib	LMNA splice mod	CBFb-RUNX1 inh	KDM4E inh
CCC[C@H](NC(=O)[C@H](Cc1ccc(O[S+](=O)([O-])O)cc1)NC(=O)OC(C)(C)C)C(=O)NCC(=O)N[C@@H](Cc1c[nH]c2ccccc12)C(=O)N[C@@H](CCC)C(=O)N[C@@H](CC(=O)OCCc1ccccc1)C(=O)O	.	.	.	.	3%	.
O=C(Nc1ccc2c(c1)OCCO2)c1ccc(Cl)c([N+](=O)[O-])c1	?	?	5%	-1%	-14%	4%
CSc1nc(O)c(C(c2cccc([N+](=O)[O-])c2)c2c(O)nc(SC)[nH]c2=O)c(=O)[nH]1	-28%	11µM*	?	.	0%	-4%
Cc1nnc(SCC(=O)Nc2cc(S(=O)(=O)N3CCCC3)ccc2Cl)s1	-20%	-12%	-1%	.	2%	5%
C(=N\Nc1nc2ccccc2s1)/c1cccs1	14µM*[quencher]	14µM*	?	?	-2%	-7%
CCCCOC(=O)/C(C#N)=C\c1ccc(-c2ccc(Cl)cc2)o1	-7%	11%	-5%	.	.	.
CC(C)c1ccc(C(=O)CSc2ncn[nH]2)cc1	-9%	-24%	-10%	5%	3%	25µM*
CCC(=O)N1CCc2cc(CNC(=O)Nc3cc(OC)c(OC)c(OC)c3)ccc21	-21%	-12%	11%	0%[46 µM]	.	.
Cc1cc(C)c(N(Cc2ccccc2)S(=O)(=O)c2ccc(OCCNC(=O)c3cc4ccccc4o3)cc2)c(C(=O)NO)c1	.	.	.	.	-18%	.
COc1ccc(-c2cc(-c3ccccc3)c(C#N)c(SCC(=O)Nc3ncc(C)s3)n2)cc1	-28%	-9%	28µM*	-1%	1%	?
c1ccc(CCNc2ccccc2)cc1	-13%	-8%	14%	-11%[46 µM]	-8%	-4%
COc1cccc(Cn2c(CNC(=O)c3cc([N+](=O)[O-])ccc3Cl)nc3cccnc32)c1	-20%	-6%	3%	?	.	.
COCCn1nnnc1C(c1ccc(OC)cc1OC)N1CCN(c2ccccc2F)CC1 (stereo unspecified)	2%	-5%	2%	-2%	9%	-9%
Oc1c(CN2CCc3ccccc3C2)cc(Cl)c2cccnc12	-29%	?	-3%	?	.	22µM*
C/C(=N\N1C(=O)c2ccccc2NC1c1ccco1)c1ccccc1O (stereo unspecified)	-11%	-9%	-5%	?	-2%	22µM*
COc1ccc(-c2cc(C(F)(F)F)c3c(=O)n(-c4ccccc4)[nH]c3n2)cc1	?	8.9µM*	8%	-4%	-6%	10%
COc1ccc(Cn2c(=O)c3cccnc3n(CC(=O)Nc3c(C)cc(C)cc3C)c2=O)cc1	-3%	6%	-7%	.	.	.
